Compounds without any hit were thinned out: in the full panel of roughly 83,000, 20% have a hit.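 Negative percent growth values reflect cell death: -40 means 40% of the cells present at the start died, and -100 means all died.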 A number with no mark means an inactive call. Active and inactive are the calls of the source.

The assay deals with LOX IMVI melanoma. As to the kind of experiment: NCI-60 one-dose screen, 48 h (100 = growth as untreated, 0 = no growth, -100 = all killed). Particulars: 10 µM unless noted. As for the experimental part: Growth inhibition of the LOX IMVI human tumor cell line is measured as a screen for anti-cancer activity. Cells are grown in 96 well plates and exposed to the test compound for 48 hours. Compounds are tested at a single concentration, which is 10^-5 M for most compounds. The reported endpoint is percent growth (GI% or GIPRCNT), where numbers from 0 - 100% represent growth inhibition, and numbers from -100% - 0 represent cell death. For example, a value of 40 represents 60% growth inhibition. A value of 0 means no net growth occurred over the course of the experiment. A value of -40 indicates 40% of cells at the beginning of the experiment died by the end of the experiment. A value of -100 means all cells are dead at the end of the experiment.
NCI-60 Human Tumor Cell Lines Screen was performed using the standard one-dose NCI protocol, which is described in more detail at https://dtp.cancer.gov/discovery_development/nci-60/default.htm.
Compounds with GIPRCNT values below 10 were considered active. Activity score was based on GIPRCNT using the following formula: […]
Score is 0 for GIPRCNT values of 100 or above, 50 for GIPRCNT values of 0, and 100 for GIPRCNT values of -100.
As for `Nc1nc(N)c(-c2ccc(Cl)c(Cl)c2)c(/C=C/c2ccc(S(=O)(=O)F)cc2)n1`, the growth is 69.1%.
The figure for `C1CNC2CCCC2C1` (stereo not given) is 101%; for `Cn1cnnc1[S-].[Au+].c1ccc([PH+](c2ccccc2)c2ccccc2)cc1` it is -48.6% (active).
The figure for `CN1CCN(C(=O)COc2ccc(/C=C3\CC4C5CC=C6CC(Cl)CCC6(C)C5CCC4(C)C3=O)cc2)CC1` (stereo not given) is 23.5%; for `C[C@]12CC[C@H]3[C@@H](C[C@@H]4N=C(c5ccc(O)cc5)S[C@@]45C[C@H](O)CC[C@]35C)[C@@H]1CC[C@@H]2O` it is 25.4%; for `ClCCN(CCCl)c1ccc(/C=C\c2ccnc3ccccc23)cc1` it is 80.3%.
With `CCOC(=O)/C(C#N)=C/c1ccc(N(CCCl)CCCl)cc1`, the growth was 92%.
The figure for `Cc1cc(NC(=O)NCCOc2ccc(N3C(N)=NC(N)=NC3(C)C)cc2Cl)ccc1S(=O)(=O)F` is 12.8%; for `S=P(N1CCCCCC1)(N1CC1)N1CC1` it is 103%; for `N#[N+]c1nc2nc(N)[nH]c(=O)c2[nH]1` it is 98.5%.
On to `COc1ccc(OC)c(/C=C(/C)[N+](=O)[O-])c1`, for which the growth was -88.6% (active).
`[Br][Pb]([c]1ccccc1)([c]1ccccc1)[c]1ccccc1`: the growth was -100% (active).
`Cc1cc(CCl)c(C)cc1CCl`: the growth is 28%.
Regarding `CC(=O)N(C)C1=Nc2ccc(Cl)cc2C(c2ccccc2)=[N+]([O-])C1`, the growth is 95.4%.
Turning to `C=CCc1ccc(OC(=O)Cc2ccccc2)c(OC)c1`, the growth is 93.6%.
`C[C@]12CC[C@@H]3c4ccc(OC(=O)Cc5ccc(N(CCCl)CCCl)cc5)cc4CC[C@H]3[C@@H]1CC[C@@H]2OC(=O)Cc1ccc(N(CCCl)CCCl)cc1`: the growth is 108%.
Take `Oc1ccccc1OB(Oc1ccccc1O)N(CCCl)CCCl`: the growth is 89.4%.
For `Cc1cccc(N(C)c2cccc3c2C(=O)[Se]C3)c1C`, the growth is 38.2%.
Consider `CCOC(=O)/C=C(\C)Nc1ccc(N/C(C)=C/C(=O)OCC)c2c1Oc1ccccc1O2`, for which the growth is 94.4%.
Regarding `C[C@@H]1O[C@@H](O[C@H]2CC[C@@]3(C)[C@H](CCC4[C@@H]3C(O)C[C@]3(C)[C@@H](c5ccc(=O)oc5)CC[C@]43O)C2)[C@H](O)[C@H](O)[C@H]1O` (stereo not given in full), the growth was -55.8% (active).
As to `N#CC1=C(N)Oc2cc3c(cc2C1c1cccs1)OCO3` (stereo not given), the growth was 37.2%.
Consider `OC1(c2ccc(Cl)cc2Cl)c2ccccc2C2=NCCN21` (stereo not given), for which the growth is 90.7%.
As to `CCCCOC(=O)c1ccccc1C(=O)O.CCCCOC(=O)c1ccccc1C(=O)O.[Cu+2]`, the growth is 89.4%.
The figure for `CCC(CC)(c1ccccc1)C(OC(N)=O)c1ccccc1` (stereo not given) is 77.8%; for `N#C[Se]CCCNS(=O)(=O)C1CC2C=CC1C2` (stereo not given) it is -76.8% (active).
As to `C1CN1c1nc(N2CC2)nc(N2CC2)n1`, the growth is 17%.
With `CNc1ccc(C(=O)CC(O)CCC(C)C2OC(=O)CC(O)CC(=O)CC(O)CC(O)CC(O)CC(O)CC3(O)CC(O)C(C(=O)OC)C(CC(O[C@@H]4O[C@H](C)[C@@H](O)[C@H](N)[C@@H]4O)/C=C/C=C/C=C/C=C/C=C/C=C/C=C/C2C)O3)cc1` (stereo not given in full), the growth was -8.67% (active).
As to `CCN(CC)CCOc1c(C(C)C)cccc1C(C)C`, the growth is 99.5%.
Consider `N#C[Se]CCN1C(=O)C2C(C1=O)[C@H]1C=C[C@@H]2S1` (stereo not given in full), for which the growth is -46% (active).
`O=C(CCF)c1ccc(O)cc1`: the growth was 95%.
The figure for `CC(/C=N/N=C(N)N)=N\N=C(N)N` is 67%; for `COc1ccc(NP2(=O)OCC(C)(N)CO2)cc1` (stereo not given) it is 89.4%; for `C/C(=N/OC(=O)N(C)C)c1ccc(Cl)cc1Cl` it is 97.8%.
The figure for `NC(=O)NC(=O)CI` is -67.3% (active); for `CC1([N+](=O)[O-])COP(=O)(Nc2ccc(F)cc2)OC1` (stereo not given) it is 84.2%.
On to `O=C(O)CNC(=O)c1ccccc1`, for which the growth is 95.9%.
Under `CCCCN(CCCC)CC(O)c1ccccc1` (stereo not given) stands 103%; under `CCC(C)(C)O`, 108%; under `C[C@]12CC[C@@H]3C4=C(CC[C@H]3[C@@H]1CC[C@@H]2O)CC(=O)CC4`, 90.2%.
Under `CC(=O)[O][Hg][c]1ccccc1` stands -88.2% (active).
